High-throughput results (PubChem BioAssay)
FLuc counter = qHTS profiling assay for firefly luciferase inhibitor/activator using purifed enzyme and Km concentrations of substrates (counterscreen for miR-21 project); Luciferin 4-monooxygenase (Photinus pyralis), P08659; purified FLuc, Km substrates, luminescence inhibition; Potency, µM (highest dose often 57.5 µM), hits mostly inhibitors; 360,000 compounds, 6.9% hits; note: nearly all actives have a fitted effect of over 55% in size
Target sequence (P08659 whole entry, looked up): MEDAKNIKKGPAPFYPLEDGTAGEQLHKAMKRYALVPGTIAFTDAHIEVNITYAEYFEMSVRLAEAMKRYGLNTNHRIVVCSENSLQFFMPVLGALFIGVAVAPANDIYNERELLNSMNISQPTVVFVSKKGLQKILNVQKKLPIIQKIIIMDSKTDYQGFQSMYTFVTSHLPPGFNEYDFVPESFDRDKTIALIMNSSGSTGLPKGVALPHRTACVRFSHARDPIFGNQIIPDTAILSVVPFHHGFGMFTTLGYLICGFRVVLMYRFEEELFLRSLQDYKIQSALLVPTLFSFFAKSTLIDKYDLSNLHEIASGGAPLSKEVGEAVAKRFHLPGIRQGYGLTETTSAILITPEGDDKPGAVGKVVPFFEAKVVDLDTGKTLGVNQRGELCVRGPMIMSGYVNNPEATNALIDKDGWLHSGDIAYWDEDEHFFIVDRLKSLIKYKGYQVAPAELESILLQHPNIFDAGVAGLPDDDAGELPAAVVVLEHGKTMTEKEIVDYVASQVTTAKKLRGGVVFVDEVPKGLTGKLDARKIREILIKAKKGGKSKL
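Purified P. pyralis luciferase (10nM final) with 10uM D-luciferin and 10uM ATP (Km levels) in 50mM Tris acetate pH 7.5, 10mM Mg acetate, 0.01% Tween-20, 0.05% BSA; qHTS 6-point titration, ~60 µM downward; luminescence read.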
ELG1 genotox = qHTS screen for small molecules that induce genotoxicity in human embryonic kidney (HEK293T) cells expressing luciferase-tagged ELG1. AID 504466, 2011. HEK293T ELG1-luciferase reporter, luminescence, 16 h. Potency, µM (doses to about 46 µM), hits mostly activators. 330,000 compounds, 1.3% hits; note: nearly all actives have a fitted effect of over 60% in size
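Genotoxic stress is detected as increased luminescence from luciferase-tagged ELG1 in HEK293T cells, measured with ONE-Glo after a 16 hr treatment at 37 °C.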
NPC1 promoter act = qHTS Assay for NPC1 Promoter Activators | Potency, µM (titrated, usually from 9.22 µM), actives largely listed as activators | Huh7 NPC1 promoter luciferase reporter, 24 h | 320,000 compounds, 2.4% hits; note: nearly all actives have a fitted effect of over 60% in size
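Luminescence read-out of NPC1 promoter-driven luciferase in stably transfected Huh7 cells; compounds delivered in DMSO and left 24 h at 37C, 5% CO2, qHTS titration format.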
ELG1 DNA repair = qHTS screen for small molecules that inhibit ELG1-dependent DNA repair in human embryonic kidney (HEK293T) cells expressing luciferase-tagged ELG1; HEK293T ELG1-luciferase reporter, luminescence, 16 h; DNA damage induced by 5-fluorouridine; AID 504467, 2011; Potency, µM (top dose mostly 46.1 µM), actives largely listed as inhibitors; 330,000 compounds, 2.3% hits; note: nearly all actives have a fitted effect of over 55% in size
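5-Fluorouridine DNA damage + compound/DMSO, 2,000 cells/well, 16 h, 37 °C/5% CO2. ONE-Glo, 30 min RT, luminescence. Readout = decrease in reporter signal.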
Rab9 promoter act = qHTS Assay for Rab9 Promoter Activators. Potency, µM (highest dose often 9.22 µM), usual class: activators. 320,000 compounds, 2.8% hits. Huh7 Rab9 promoter-luciferase reporter, luminescence, 24 h; note: nearly all actives have a fitted effect of over 60% in size
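Luminescence from Amplite-detected luciferase (10 minutes, ambient) reports Rab9 promoter activation. Before that, stable Rab9-luciferase Huh7 cells (1500/well, reduced-serum OP-MEM I plus 10% FBS) were exposed to compound for 24 hours at 37C.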
SMN2 splice up = qHTS Assay for Enhancers of SMN2 Splice Variant Expression; 210,000 compounds, 2.8% hits; Potency, µM (top dose mostly 46.1 µM), usual class: activators; HEK293 SMN2-luciferase splicing reporter, luminescence, 30-36 h; note: nearly all actives have a fitted effect of over 55% in size
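HEK293 cells carry an SMN2 minigene-luciferase reporter in which exon 7 inclusion puts luciferase in frame. Cells were seeded at 2000 cells/well, attached for 10-12 hours, then exposed to compounds for 30-36 hours at 37C before ONE-Glo luminescence.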
A number is an active result; - = inactive; ? = inconclusive; . = no result shown; [ ] = another dose, or the depositor's remark. Only some compounds are listed: those with a hit (about 9.2% of all), similar ones and a draw of the others. Calls come from the whole dose curve; as a rule, active = well fitted curve in the direction sought with a large enough effect; inconclusive = small, poorly fitted or top-dose-only effect, or another doubt; inactive = no such curve, though single readings can be large; an effect the other way counts as inactive or inconclusive.

SMILES	FLuc counter	ELG1 genotox	NPC1 promoter act	ELG1 DNA repair	Rab9 promoter act	SMN2 splice up
N#CCc1ccc(OC(=O)c2cnccc2C(F)(F)F)cc1	-	-	-	-	-	.
Cc1onc(-c2ccccc2Cl)c1-c1nc(-c2ccccn2)no1	-	-	-	-	-	-
COc1ccc(S(=O)(=O)N2CCOC2CNC(=O)C(=O)NCCc2ccc(OC)c(OC)c2)cc1 (stereo not given)	-	-	-	?	-	-
Nc1ccccc1C(=O)N=Nc1[nH]c(N)c2ccccc12	3.79µM	?	3.55µM	?	2.82µM	17.8µM
CCCCc1ccc(NC(=O)N2CCNC(=O)C2CC(=O)Nc2ccsc2C(=O)OC)cc1 (stereo not given)	?	-	-	23µM	-	.
CCOC(=O)N1CCN(C(=O)c2ccccc2NC(=O)COc2ccccc2)CC1	-	-	-	?	-	.
Cc1ccc2c(COC(=O)c3ccc(C)c(C)c3)cc(=O)oc2c1	-	-	-	?	?	.
COc1c(F)c(F)c(C(=O)Nc2ccc(N3CCN(C(C)=O)CC3)c(Cl)c2)c(F)c1F	-	-	-	23µM	-	-
CC(C)(C)c1ccc(C(=O)Nc2ccc(S(=O)(=O)Nc3cnc4ccccc4n3)cc2)cc1	13µM	-	-	-	-[1.84 µM]	.
COc1ccc(CCC(=O)Nc2ccc(-c3noc(-c4ccc(OC)c(OC)c4)n3)cc2)cc1	-	?	?	?	?	11.2µM
CCOC(=O)Cn1nc(/C=C/c2ccc(C)cc2)ccc1=O	?	-	-	-	-	-
CCCCCCCCCCCC(=O)c1c(O)cccc1O	?	-	-	-	-	-
CCc1ccccc1NC(=O)c1cccc(Oc2ccc([N+](=O)[O-])cc2Cl)c1	-	-	-	-	-	.
CN1/C(=C\C(=O)COC(=O)c2ccc(O)cc2)C(C)(C)c2ccccc21	-	-	-	21µM	-	.
OCc1cn(-c2ccccc2)nc1-c1ccc2c(c1)OCCO2	21µM	-	?	?	?	-
Cc1ccsc1CN(C)C(=O)C1CCC(=O)N(CCc2cccc(F)c2)C1 (stereo not given)	15µM	?	?	?	-	.
CCc1ccc(OCC2c3cc(OC)c(OC)cc3CCN2C(=O)Cc2ccc(OC)c(OC)c2)cc1 (stereo not given)	-	.	.	.	.	.
COc1ccc2c(c1)C(=O)c1ccccc1CO2	6µM	?	4µM	?	3.2µM	?
Cc1ccc(NC(=O)CCCn2c(=S)[nH]c3ccsc3c2=O)cc1C	?	-	-	-	-	.
COc1ccc(CCC(=O)Nc2nc3ccccc3[nH]2)cc1	?	?	3.55µM	?	2.24µM	-
COc1ccc(Oc2cc(C)c3ccccc3n2)cc1	?	-	-	?	-	-
COc1ccc(S(=O)(=O)N2CCOCC2)cc1NC(=O)C1COc2ccccc2O1 (stereo not given)	-	-	-	10µM	-	.
Nc1ccccc1CNc1nc(NCCO)nc2c1ncn2CCN1CCOCC1	-	-	-	-	-	.
Cc1nc(-c2ccc(NC(=O)C3CCCCC3)cc2)cs1	2.13µM	2.31µM	3.16µM	?	2.82µM	25.1µM
COc1cc(C(=O)Nc2cccc(-c3cn4cccnc4n3)c2)cc(OC)c1OC	?	-	-	?	-	-
SMILES	FLuc counter	ELG1 genotox	NPC1 promoter act	ELG1 DNA repair	Rab9 promoter act	SMN2 splice up
O=C(c1cnccn1)N1CCC2(CC1)CCN(c1ccccc1)CC2	.	.	.	.	.	-
O=C1/C(=C/c2ccccn2)SC(=S)N1CCc1ccccc1	-	?	?	?	3.5µM	.
COc1cc(NC2c3ccccc3C(=O)N2c2cc(C)ccn2)cc(OC)c1OC (stereo not given)	-	?	-	?	-	-
O=C(N/N=C/c1cccnc1)c1cccc(Br)c1	?	-	-	?	-	.
COc1ccc(/C=C/C(=O)c2cc(F)ccc2OC(=O)c2ccc(OC)c(OC)c2)cc1OC	-	-	-	15µM	-	-
Cn1c(=O)cc(OCC(=O)N2CCN(c3ccc(F)cc3)CC2)c2ccccc21	-	.	.	.	.	-
CCOC(=O)c1cccc(NC(=O)/C=C/c2cccc([N+](=O)[O-])c2)c1	-	-	-	-	-	-
COc1ccc(C(=O)NCc2ccco2)cc1S(=O)(=O)NC1CC1	.	-	-	?	-	.
Brc1ccc2ncnc(NCc3ccco3)c2c1	-	-	-	8.2µM	-	-
O=C(Nc1cccc(Cl)c1)c1cc(-c2ccco2)on1	2.69µM	-	-	?	-	.
COc1ccc(NC(=O)COc2ccc(N(C)S(=O)(=O)c3ccc(C)cc3)cc2)cc1	-	-	-	?	-	-
COc1ccccc1OCC(=O)Nc1ccncc1	-	-	-	-	-	.
CC1C/C(=C\c2cccnc2)C(=O)/C(=C/c2cccnc2)C1 (stereo not given)	-	-	-	2.1µM	-	-[1.84 µM]
COc1ccc2nc(NC(=O)c3cc(S(=O)(=O)N4CCOCC4)ccc3C)sc2c1	11µM	-	-	?	-	-
CCCN1C(=O)c2ccc(C(=O)Nc3nccs3)cc2C1=O	?	-	-	-	-	-
Cn1ncc(Br)c1C(=O)N/N=C/c1ccc(OS(=O)(=O)c2ccccc2)cc1	-	-	-	-	-	-
O=C(NNC(=S)Nc1ccccc1)c1ccc(O)cc1	?	?	3.55µM	?	3.55µM	.
Cc1ccc2c(CN3CCC(C)CC3)cc(=O)oc2c1	7.6µM	4.6µM	3.5µM	?	1.8µM	14µM
COC(=O)c1cccc(NC(N)=S)c1	-	-	-	-	-	-
O=C(CCN1C(=O)c2ccccc2S1(=O)=O)Nc1ccc(F)c([N+](=O)[O-])c1	-	-	-	-	-	.
Cc1ccc(C(C)C)c(OCC(=O)NNCC(=O)Nc2cccc(F)c2)c1	.	-	.	-	.	.
COc1ccc(OC)c(CNC(=O)CN2N=C(c3ccc(Cl)cc3)CCC2=O)c1	-	.	.	.	.	.
CCOC(=O)N1CCN(C(=O)c2nn(-c3cc(OC)cc(OC)c3)c(=O)c3ccccc23)CC1	-	-	-	?	-	-
Cc1cc(C(=O)COC(=O)c2ccccc2O)c(C)n1Cc1cccs1	0.085µM	-	-	?	-	.
Cc1cccc(Oc2ccc(NC(=O)c3ccccc3C(=O)O)cc2)c1C	19µM	-	-	?	-	-
Cc1cc(=O)n2[nH]c(COc3ccccc3)nc2n1	?	-	-	-	-	-
CCCC(=O)Nc1ccc(-c2cn3cccnc3n2)cc1	17µM	-	-	?	?	.
COc1ccc(Nc2nnc(SCC(=O)N3CCCC3)s2)cc1	17µM	-	-	-	-	-
